Measured values: PubChem BioAssay (NCATS)
Inconclusive results are not listed. The source made the active and inactive calls. Unless noted, calls follow the shape of the dose curve; as a rule, active = well fitted curve in the direction sought with a large enough effect; inconclusive = small, poorly fitted or top-dose-only effect, or another doubt; inactive = no such curve, though single readings can be large; an effect the other way counts as inactive or inconclusive.

Columns and labels:
[1] = AP1 Signaling Pathway (AID 357; active = well fitted curve in either direction with a large enough effect, not every such curve was filed as active;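 also: ME-180 reporter cells stimulated with EGF at its EC50 level; % is scaled to controls: 0 for no effect and ±100 for the full control effect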); details: ME-180 AP-1-bla reporter, EGF-induced, beta-lactamase ratio, 5 h; at 7.69 µM (top of the series) unless noted
Summary of the method: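 A ratiometric CCF4 readout (405 nm excitation; 460 and 530 nm emission) quantified AP-1-driven beta-lactamase in ME-180 cells after 5 h with compound and EC50 EGF; AC50 values were derived for activators and inhibitors.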

[2] = Stat Signaling Pathway (AID 446; active = well fitted curve in either direction with a large enough effect, not every such curve was filed as active;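 also: ME-180 cervical cancer cells given 40 pM IL-6 alongside compound; SIE-controlled beta-lactamase reporter measured as 460/530 nm FRET emission ratio; % is scaled to controls: 0 for no effect and ±100 for the full control effect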); details: ME-180 SIE beta-lactamase reporter, IL-6 stimulated, 5 h; at 7.69 µM (top of the series) unless noted
Summary of the method: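 Reporter line: ME-180 cervical carcinoma, SIE-beta-lactamase. Treatment: compound with 40 pM IL-6, 5 hrs, 37 C, in low-serum OPTI-MEM with 10 mM HEPES pH 7.3. Detection: 460/530 nm fluorescence.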

[3] = biological target: Glucocorticoid receptor (Homo sapiens) (UniProt P04150); assay: GR-EFC Redistribution (AID 451; calls by dose curve; also: potency is read from the fitted curve at half-maximal effect); details: CHO-K1 GR-EFC translocation, beta-gal luminescence, 2 h
Summary of the method: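 CHO-K1 cells stably expressing nuclear-localized β-gal enzyme acceptor and GR fused C-terminally to the enzyme donor fragment; ligand-driven nuclear translocation restores β-gal by complementation. Compounds titrated up to 46 uM final, 2 h at 37 °C; luminescence read.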

[4] = biological target: Mitogen-activated protein kinase 10 (Mus musculus) (UniProt Q61831); assay: JNK3 AlphaScreen Assay (AID 530; active = well fitted curve in either direction with a large enough effect, not every such curve was filed as active;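 also: kinase came from lysate of stimulated human HepG2 cells; signal reports phosphorylation of biotinylated GST-cJun 1-79 at Ser73 with 10 µM ATP; % is scaled to controls: 0 for no effect and ±100 for the full control effect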)
Summary of the method: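 Inhibitors reduce antibody binding to phosphorylated biotin-cJun, lowering AlphaScreen luminescence. Lysates from HepG2 cells pre-activated by IL-1beta plus TNF-alpha supplied JNK3; compounds were titrated.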

[5] = biological target: 3',5'-cyclic-AMP phosphodiesterase 4B (Homo sapiens) (UniProt Q07343); assay: qHTS Assay for Inhibitors of PDE-IV (AID 607; active = well fitted activation curve with a large enough effect in the main read-out, with a control signal flat, not every such curve was filed as active; also: % of control where 0% means no effect)
Summary of the method: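 Cell-based read-out of cAMP via a modified cyclic nucleotide-gated channel and membrane potential dye (535/590 nm) in HEK293 cells expressing PDE4 endogenously. Compounds tested up to 22.9 uM final; 100 uM RO 20-1724 reference.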

[6] = qHTS Assay for Lipid Storage Modulators (AID 1519; calls by dose curve); details: Drosophila S3 cells, BODIPY lipid droplet/cell ratio, laser cytometry, cells loaded with oleic acid; for activity change, negative = inhibition: at 57.5 µM (top of the series)
Summary of the method: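 Cells seeded at 5,000 per well were treated with compounds over a concentration series and loaded with oleic acid (400 uM, as added). Lipid droplet fluorescence (488 nm excitation, 500-530 nm channel) was read by laser-scanning cytometry and normalized to 20 uM Triacsin C.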

[7] = Primary qHTS for small molecule stabilizers of the endoplasmic reticulum resident proteome: Secreted ER Calcium Modulated Protein (SERCaMP) assay (AID 1508630); also: % is scaled to controls: 0 for no effect and ±100 for the full control effect
Summary of the method: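 GLuc-SERCaMP-expressing SH-SY5Y cells, pretreated 16 h with compound, are challenged with thapsigargin to empty ER calcium stores; after 4 h, coelenterazine is added directly to the medium and luminescence is imaged.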

[8] = biological target: Cytochrome P450 1A2 (Homo sapiens) (UniProt P05177); assay: p450-cyp1a2 (AID 410; calls by dose curve; also: potency is read from the fitted curve at half-maximal effect;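 as to activity change, negative = inhibition: -100% = full effect of reference inhibitor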)
Summary of the method: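 20nM CYP1A2 with 100uM Luciferin-ME (at Km) in 100mM KPO4; compound preincubated 10 min, NADPH regeneration added, 60 min at room temperature. Luciferin quantified by luminescence after detection reagent; normalized to 57 uM furafylline.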

[9] = biological target: Glucocorticoid receptor (Homo sapiens) (UniProt P04150); assay: GR-GFP Redistribution (AID 450;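 active = compounds whose dose series gives a full or clear partial fitted curve of increased nuclear translocation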; also: potency is read from the fitted curve at half-maximal effect); details: U2OS GR-GFP nuclear translocation, laser cytometry, 2 h
[10] = biological target: Cytochrome P450 3A4 (Homo sapiens) (UniProt P08684); assay: qHTS Assay for Activators of Cytochrome P450 3A4 (AID 885); also: nearly all actives have a fitted effect of over 65% in size
Summary of the method: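 Signal was normalized against complete inhibition by 57 uM ketoconazole. The reaction used 20nM CYP3A4 with 25uM Luciferin-PPXE, 10-min compound preincubation and a 60-min NADPH-supported step at RT.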

[11] = Confirmation and Secondary Assay for Modulators of Hemoglobin Beta Chain Splicing at IVS2 654 locus (AID 910);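 also: per-well total GFP intensity by laser scanning cytometry after 2-day treatment; % of control where 0% means no effect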
Summary of the method: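 HeLa cells stably carrying EGFP interrupted by mutant beta-globin IVS2-654 intron (CMV-driven) were treated with compound for 2 days at 37C; corrected splicing was scored as total peak GFP intensity per well (488 nm excitation, 500-520 nm emission).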

[12] = Confirmation and Secondary Assay for Modulators of Hemoglobin Beta Chain Splicing at IVS2 705 locus (AID 930);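 also: HeLa cells stably expressing the EGFP-705 splicing reporter; GFP fluorescence per well restored by corrected splicing of the IVS2-705 intron in EGFP; % of control where 0% means no effect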
Summary of the method: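 Splice-correction reporter: EGFP cDNA split by beta-globin intron 2 bearing the 705 mutation, stably in HeLa. Compound incubation 2 days, 37C; fluorescent objects 5-250 µm summed per well.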

[13] = biological target: Lysosomal acid glucosylceramidase (Homo sapiens) (UniProt P04062); assay: Glucocerebrosidase-p2 (AID 348; in the data active = potency below about 10 µM; also: potency is read from the fitted curve at half-maximal effect); details: purified GBA, blue fluorogenic substrate, 40 min
Summary of the method: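 Compounds titrated from 0.6 nM upwards against 0.2 nM enzyme in pH 5.9 citric acid/KH2PO4, taurocholate, tween-20; blue fluorogenic substrate 80 uM, 40 min room temperature, stopped and read Ex 365/Em 440 for AC50.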

[14] = biological target: Dual specificity protein kinase CLK4 (Homo sapiens) (UniProt Q9HAZ1); assay: qHTS Assay for Inhibitors of CDC-like Kinase 4 (ADP-FP Assay) (AID 1795); also: % is scaled to controls: 0 for no effect and ±100 for the full control effect; nearly all actives have a fitted effect of over 60% in size
Summary of the method: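 Recombinant human Clk4 (6.25 nM) phosphorylated RS repeat peptide (100 uM) with 1 uM ATP in Tris pH 7.5/MgCl2/EGTA/DTT/Triton buffer for one hour. ADP was quantified by Transcreener competitive fluorescence polarization against an ADP calibration curve.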

[15] = biological target: Ubiquitin carboxyl-terminal hydrolase 1 (Homo sapiens) (UniProt O94782); assay: Inhibitors of USP1/UAF1: Pilot qHTS (AID 504865);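 also: rhodamine fluorescence freed from ubiquitin-rhodamine substrate followed over time; top concentration of the series differs between compounds; % is scaled to controls: 0 for no effect and ±100 for the full control effect; nearly all actives have a fitted effect of over 35% in size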
Summary of the method: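 USP1/UAF1 complex (1nM) preincubated with compound 15 min at room temperature, then Ub-Rho substrate (150nM final) added. Fluorescence read kinetically at 480/540 nm, 6 reads every 60 seconds. Buffer: 50mM HEPES pH 7.8, 0.5mM EDTA, 0.1 mg/ml BSA, 1mM TCEP, 0.01% Tween-20.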

[16] = biological target: Rap guanine nucleotide exchange factor 3 (Homo sapiens) (UniProt O95398); assay: Confirmatory qHTS for antagonist of cAMP-regulated guanine nucleotide exchange factor 3 (EPAC1) (AID 1645880);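 also: plate controls were DMSO only for no effect and full effect of the ATA control for full effect; nearly all actives have a fitted effect of over 55% in size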
Summary of the method: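 Nucleotide exchange uses 100 nM EPAC1, 250 nM RAP1B-BODIPY-GDP and 50 uM GDP, with compounds in a concentration-titration series. After 5 min at room temperature, fluorescence (480 nm ex/540 nm em) is read every 5 min for 30 min. Data are normalized to control ATA and DMSO.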

[17] = biological target: Rap guanine nucleotide exchange factor 3 (Homo sapiens) (UniProt O95398); assay: Confirmatory qHTS for agonist of cAMP-regulated guanine nucleotide exchange factor 3 (EPAC1) (AID 1645881);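 also: EPAC1 catalysed release of BODIPY-GDP from Rap1B seen as fluorescence loss; 100% = effect of cAMP agonist control; nearly all actives have a fitted effect of over 75% in size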
[18] = biological target: Rap guanine nucleotide exchange factor 4 (Homo sapiens) (UniProt Q8WZA2); assay: Confirmatory qHTS for agonist of cAMP-regulated guanine nucleotide exchange factor 4 (EPAC2) (AID 1645884);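 also: nucleotide exchange releases bodipy-GDP from Rap1 and this lowers its fluorescence; % is scaled to controls: 0 for no effect and ±100 for the full control effect; nearly all actives have a fitted effect of over 65% in size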
[19] = biological target: Rap guanine nucleotide exchange factor 4 (Homo sapiens) (UniProt Q8WZA2); assay: Confirmatory qHTS for antagonist of cAMP-regulated guanine nucleotide exchange factor 4 (EPAC2) (AID 1645885); also: % is scaled to controls: 0 for no effect and ±100 for the full control effect; nearly all actives have a fitted effect of over 25% in size
[20] = NFAT Signaling Pathway (AID 444; active = well fitted curve in either direction with a large enough effect, not every such curve was filed as active); details: Jurkat NFAT-bla M1, carbachol, beta-lactamase ratio, 5 h; at 7.69 µM (top of the series) unless noted
Summary of the method: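 Jurkat cells carrying an NFAT-driven β-lactamase reporter and co-transfected muscarinic M1 receptor were treated with compound plus carbachol (1 uM final, an EC50 level) for 5 h at 37 °C. CCF4 loading followed for 1 h at RT; 460/530 nm ratio gave %activity.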

[21] = measured here: cell count channel max response
[22] = measured here: lipid channel max response

Sequence of Rap guanine nucleotide exchange factor 4 (Homo sapiens) (Q8WZA2 whole entry, looked up): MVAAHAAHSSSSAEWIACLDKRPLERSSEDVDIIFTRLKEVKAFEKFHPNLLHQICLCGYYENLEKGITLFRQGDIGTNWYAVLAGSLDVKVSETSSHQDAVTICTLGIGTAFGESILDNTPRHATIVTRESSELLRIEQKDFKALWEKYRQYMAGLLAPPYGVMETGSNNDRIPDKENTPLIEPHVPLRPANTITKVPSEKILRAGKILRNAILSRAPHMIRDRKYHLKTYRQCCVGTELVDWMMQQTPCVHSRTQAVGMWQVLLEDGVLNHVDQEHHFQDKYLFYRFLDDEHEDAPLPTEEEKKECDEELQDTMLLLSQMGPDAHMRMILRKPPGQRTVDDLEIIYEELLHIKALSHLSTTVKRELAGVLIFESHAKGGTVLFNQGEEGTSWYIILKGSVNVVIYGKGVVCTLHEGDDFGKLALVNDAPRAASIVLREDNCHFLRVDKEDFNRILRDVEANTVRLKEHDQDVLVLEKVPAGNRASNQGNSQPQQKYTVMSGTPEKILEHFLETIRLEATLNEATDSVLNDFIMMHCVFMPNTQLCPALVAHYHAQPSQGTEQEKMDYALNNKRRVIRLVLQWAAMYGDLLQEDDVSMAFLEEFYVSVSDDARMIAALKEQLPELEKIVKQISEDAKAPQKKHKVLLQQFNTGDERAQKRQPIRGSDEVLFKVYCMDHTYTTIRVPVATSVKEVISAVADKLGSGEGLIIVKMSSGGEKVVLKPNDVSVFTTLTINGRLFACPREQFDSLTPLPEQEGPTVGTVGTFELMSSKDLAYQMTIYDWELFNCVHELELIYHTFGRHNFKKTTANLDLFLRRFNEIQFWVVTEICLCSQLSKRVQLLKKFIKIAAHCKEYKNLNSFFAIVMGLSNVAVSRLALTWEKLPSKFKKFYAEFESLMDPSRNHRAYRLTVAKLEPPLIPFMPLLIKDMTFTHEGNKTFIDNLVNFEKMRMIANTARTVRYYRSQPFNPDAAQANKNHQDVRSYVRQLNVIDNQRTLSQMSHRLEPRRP
Sequence of Cytochrome P450 1A2 (Homo sapiens) (P05177 whole entry, looked up): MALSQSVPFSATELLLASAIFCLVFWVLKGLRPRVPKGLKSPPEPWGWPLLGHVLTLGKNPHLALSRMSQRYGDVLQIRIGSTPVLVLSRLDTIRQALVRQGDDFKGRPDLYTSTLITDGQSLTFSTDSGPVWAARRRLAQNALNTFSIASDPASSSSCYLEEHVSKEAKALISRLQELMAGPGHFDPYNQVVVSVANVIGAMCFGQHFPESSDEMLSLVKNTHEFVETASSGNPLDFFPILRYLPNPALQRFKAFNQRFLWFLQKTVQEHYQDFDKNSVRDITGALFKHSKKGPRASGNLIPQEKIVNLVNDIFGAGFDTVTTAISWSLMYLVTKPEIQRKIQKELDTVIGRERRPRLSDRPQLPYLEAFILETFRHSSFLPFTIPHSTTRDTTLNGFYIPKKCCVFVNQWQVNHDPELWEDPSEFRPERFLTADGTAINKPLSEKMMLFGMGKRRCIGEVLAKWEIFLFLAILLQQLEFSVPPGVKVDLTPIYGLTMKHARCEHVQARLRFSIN
Sequence of Glucocorticoid receptor (Homo sapiens) (P04150 whole entry, looked up, the tested form may be a part): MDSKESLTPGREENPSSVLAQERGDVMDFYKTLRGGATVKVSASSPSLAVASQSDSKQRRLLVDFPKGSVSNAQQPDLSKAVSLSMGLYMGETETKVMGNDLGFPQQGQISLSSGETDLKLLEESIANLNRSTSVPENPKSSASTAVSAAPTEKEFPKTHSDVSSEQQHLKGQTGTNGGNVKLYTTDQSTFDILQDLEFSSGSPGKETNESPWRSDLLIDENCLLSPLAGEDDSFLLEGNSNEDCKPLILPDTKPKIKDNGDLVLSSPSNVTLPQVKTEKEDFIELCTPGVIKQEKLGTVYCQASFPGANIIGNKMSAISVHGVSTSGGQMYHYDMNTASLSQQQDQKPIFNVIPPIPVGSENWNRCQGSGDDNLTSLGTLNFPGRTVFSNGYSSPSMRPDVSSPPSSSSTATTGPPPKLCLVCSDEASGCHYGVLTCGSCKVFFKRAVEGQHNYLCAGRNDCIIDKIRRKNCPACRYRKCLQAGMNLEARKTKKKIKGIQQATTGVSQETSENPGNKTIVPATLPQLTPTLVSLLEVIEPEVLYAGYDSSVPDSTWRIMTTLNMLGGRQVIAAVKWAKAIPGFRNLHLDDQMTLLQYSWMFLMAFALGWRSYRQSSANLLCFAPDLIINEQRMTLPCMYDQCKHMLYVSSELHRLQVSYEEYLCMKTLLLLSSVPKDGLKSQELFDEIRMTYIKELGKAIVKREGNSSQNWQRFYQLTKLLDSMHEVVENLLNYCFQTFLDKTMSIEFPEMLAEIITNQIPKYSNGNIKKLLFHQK
Sequence of 3',5'-cyclic-AMP phosphodiesterase 4B (Homo sapiens) (Q07343 whole entry, looked up): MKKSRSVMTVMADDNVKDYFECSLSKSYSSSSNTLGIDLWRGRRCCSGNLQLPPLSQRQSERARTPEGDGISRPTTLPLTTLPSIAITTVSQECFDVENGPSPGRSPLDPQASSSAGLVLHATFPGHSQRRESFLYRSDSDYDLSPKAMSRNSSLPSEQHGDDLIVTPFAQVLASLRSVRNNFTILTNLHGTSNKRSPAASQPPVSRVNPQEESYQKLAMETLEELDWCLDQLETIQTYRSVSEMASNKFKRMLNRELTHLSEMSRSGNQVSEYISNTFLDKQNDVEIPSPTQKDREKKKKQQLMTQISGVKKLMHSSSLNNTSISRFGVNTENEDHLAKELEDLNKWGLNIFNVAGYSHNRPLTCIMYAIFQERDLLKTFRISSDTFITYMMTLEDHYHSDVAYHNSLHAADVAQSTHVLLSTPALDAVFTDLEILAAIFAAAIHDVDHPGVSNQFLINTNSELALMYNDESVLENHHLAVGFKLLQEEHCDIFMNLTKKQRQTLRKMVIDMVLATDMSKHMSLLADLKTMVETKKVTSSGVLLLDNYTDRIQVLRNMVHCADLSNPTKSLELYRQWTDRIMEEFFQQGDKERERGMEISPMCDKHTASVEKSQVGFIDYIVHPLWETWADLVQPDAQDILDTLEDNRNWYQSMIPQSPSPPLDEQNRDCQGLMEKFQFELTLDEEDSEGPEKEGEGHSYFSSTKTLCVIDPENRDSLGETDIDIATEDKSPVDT
Sequence of Rap guanine nucleotide exchange factor 3 (Homo sapiens) (O95398 whole entry, looked up): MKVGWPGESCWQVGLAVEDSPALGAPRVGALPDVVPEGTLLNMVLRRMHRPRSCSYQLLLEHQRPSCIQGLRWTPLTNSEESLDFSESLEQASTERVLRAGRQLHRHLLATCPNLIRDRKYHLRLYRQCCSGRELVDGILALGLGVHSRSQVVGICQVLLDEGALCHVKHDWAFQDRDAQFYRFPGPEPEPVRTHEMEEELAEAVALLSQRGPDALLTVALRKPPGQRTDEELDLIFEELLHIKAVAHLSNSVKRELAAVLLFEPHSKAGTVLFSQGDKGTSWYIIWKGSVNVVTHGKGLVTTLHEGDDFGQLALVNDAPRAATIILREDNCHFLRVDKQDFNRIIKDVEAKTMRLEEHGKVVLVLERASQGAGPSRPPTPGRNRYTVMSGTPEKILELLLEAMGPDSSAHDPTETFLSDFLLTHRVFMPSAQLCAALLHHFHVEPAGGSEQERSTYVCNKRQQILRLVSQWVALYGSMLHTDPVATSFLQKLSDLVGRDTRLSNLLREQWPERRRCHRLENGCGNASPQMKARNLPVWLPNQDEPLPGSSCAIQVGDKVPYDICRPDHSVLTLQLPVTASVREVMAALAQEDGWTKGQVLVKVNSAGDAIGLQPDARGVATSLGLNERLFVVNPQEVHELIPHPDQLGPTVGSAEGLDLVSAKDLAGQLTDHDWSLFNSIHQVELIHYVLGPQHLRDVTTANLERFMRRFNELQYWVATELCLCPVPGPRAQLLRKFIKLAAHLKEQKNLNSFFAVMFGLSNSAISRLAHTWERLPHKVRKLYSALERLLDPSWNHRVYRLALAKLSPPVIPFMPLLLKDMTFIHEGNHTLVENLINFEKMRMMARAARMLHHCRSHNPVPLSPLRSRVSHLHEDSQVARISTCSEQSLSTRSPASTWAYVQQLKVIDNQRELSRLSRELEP
Sequence of Ubiquitin carboxyl-terminal hydrolase 1 (Homo sapiens) (O94782 whole entry, looked up): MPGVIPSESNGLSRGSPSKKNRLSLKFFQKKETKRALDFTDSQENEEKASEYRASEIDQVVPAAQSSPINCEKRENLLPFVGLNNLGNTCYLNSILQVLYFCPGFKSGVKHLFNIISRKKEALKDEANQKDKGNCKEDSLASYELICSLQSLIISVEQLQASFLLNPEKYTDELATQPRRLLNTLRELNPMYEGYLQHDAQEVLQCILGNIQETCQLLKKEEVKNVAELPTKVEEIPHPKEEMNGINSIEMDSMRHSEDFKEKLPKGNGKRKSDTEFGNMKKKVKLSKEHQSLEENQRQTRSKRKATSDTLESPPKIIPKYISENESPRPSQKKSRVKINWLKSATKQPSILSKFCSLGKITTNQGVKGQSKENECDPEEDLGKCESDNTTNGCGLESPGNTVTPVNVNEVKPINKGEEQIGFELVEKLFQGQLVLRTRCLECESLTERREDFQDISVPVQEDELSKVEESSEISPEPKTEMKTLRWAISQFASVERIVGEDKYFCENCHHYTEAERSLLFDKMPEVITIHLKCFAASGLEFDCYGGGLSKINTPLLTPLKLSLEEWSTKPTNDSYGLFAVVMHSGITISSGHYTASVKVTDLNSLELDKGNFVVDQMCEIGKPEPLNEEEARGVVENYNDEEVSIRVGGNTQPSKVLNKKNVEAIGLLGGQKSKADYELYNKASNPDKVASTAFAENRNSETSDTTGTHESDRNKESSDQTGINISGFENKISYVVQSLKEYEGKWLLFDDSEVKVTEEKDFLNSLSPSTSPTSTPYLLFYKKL

O=C(c1ccncc1)N1CCC2(CC1)CCN(c1ccncc1)CC2
-11.6%: max response [6, 21]
inactive: activity change, negative = inhibition [1] -16.4% | activity, negative = inhibition [2] 5.08% | Potency [3] > 46 µM | Potency [4] | Potency [5] | activity change, negative = inhibition [6] 1.78% | outcome [7]
-7.91%: max response [6, 22]

CS(=O)(=O)Nc1cccc(-c2ccc3ncnc(Nc4ccc(F)cc4)c3c2)c1
-27.4%: max response [6, 21]
inactive: activity, negative = inhibition [2] 4.21% | Potency [9] > 46 µM | Potency [3] > 46 µM | Potency [4] | Potency [10] | Potency [11] | outcome [12] | activity change, negative = inhibition [6] 2.96% | outcome [7]
-14.7%: max response [6, 22]
active: Potency [8] 0.794 µM

COc1ccc(-n2c(=O)c(-c3ccc(Cl)cc3)nc3cnc(N(C)C)nc32)cc1
active: Potency [8] 10 µM
inactive: Potency [13] > 11.4 µM | Potency [9] > 9.22 µM | Potency [3] > 46 µM | Potency [4] | Potency [14] | Potency [15] | outcome [7] | Potency [16] | Potency [17] | Potency [18] | Potency [19]

COc1cccc(Cn2c(=O)c(-c3ccc(F)cc3)nc3cnc(N4CCOCC4)nc32)c1
inactive: Potency [13] > 11.4 µM | Potency [9] > 9.22 µM | Potency [3] > 46 µM | Potency [4] | Potency [5] | Potency [14] | Potency [15] | outcome [7] | Potency [16] | Potency [17] | Potency [18] | Potency [19]

O=C(c1ccncc1)N1CCC2(CC1)CCN(c1ccc(-c3ccccc3)cc1)CC2
inactive: activity change, negative = inhibition [1] -18.3% | activity change, negative = inhibition [20] 14.4% | activity, negative = inhibition [2] -9.73% | Potency [3] > 46 µM | Potency [4] | Potency [5] | activity change, negative = inhibition [6] 0.379% | outcome [7]
2.35%: max response [6, 22]
-2.77%: max response [6, 21]

N[C@H](C(=O)O)c1ccc(O)c(C(=O)O)c1
18.1%: max response [6, 21]
inactive: Potency [8] | Potency [9] > 46 µM | Potency [4] | Potency [5] | activity change, negative = inhibition [6] 1.32% | Potency [15] | outcome [7]
22.5%: max response [6, 22]

CC(C)NC(=O)N1CCC2(CC1)CCN(S(=O)(=O)c1ccccc1)CC2
-0.645%: max response [6, 21]
4.57%: max response [6, 22]
inactive: activity change, negative = inhibition [1] -11.1% | activity change, negative = inhibition [20] 6.99% | activity, negative = inhibition [2] -1.93% | Potency [3] > 46 µM | Potency [4] | Potency [5] | activity change, negative = inhibition [6] 3.73% | outcome [7]

COc1ccc(Oc2ncc3nc(-c4ccc(F)cc4)c(=O)n(C)c3n2)cc1
inactive: activity change, negative = inhibition [20] -22.3% | activity, negative = inhibition [2] 12.3% | Potency [9] > 9.22 µM | Potency [3] > 46 µM | Potency [4] | Potency [5] | Potency [10] | activity change, negative = inhibition [6] 4.46% | outcome [7]
active: Potency [8] 2 µM
24.3%: max response [6, 22]
18%: max response [6, 21]
